From PubChem BioAssay (NCI)
The panel holds about 79,000 compounds, 15% with a hit somewhere; the sample as a whole holds those more often. No stated cut-off is given here; in the data, active means growth inhibition above about 70%; inactive means the rest.

Tests used:
[1] = NCI Yeast Anticancer Drug Screen. Data for the rad50 strain (AID 155);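 further: 0% = growth of vehicle-only cultures of the same strain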; details: S. cerevisiae rad50 strain growth inhibition; at 50.0 µM; active compounds read high
Summary of the method: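 Yeast carrying a defined DNA repair defect were exposed to test compounds, and growth was compared with vehicle-treated controls to give percent inhibition.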

[2] = NCI Yeast Anticancer Drug Screen. Data for the mec2-1 strain (AID 157); details: S. cerevisiae mec2-1 strain, at 50.0 µM, active compounds read high
Summary of the method: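 Cells of the genetically defined mec2-1 yeast strain are incubated with test compound. Inhibition of growth is calculated against vehicle-treated controls.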

[3] = NCI Yeast Anticancer Drug Screen. Data for the sgs1 mgt1 strain (AID 161);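 further: 0% = growth of cultures given vehicle only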; details: S. cerevisiae sgs1 mgt1 strain, at 50.0 µM, active compounds read high
Summary of the method: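 Mutant yeast exposed to compound; growth scored against vehicle-only wells.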

[4] = NCI Yeast Anticancer Drug Screen. Data for the cln2 rad14 strain (AID 165);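 further: 0% = growth equal to vehicle treated cultures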; details: S. cerevisiae cln2 rad14 strain, at 50.0 µM, active compounds read high
Summary of the method: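 The screen exposed genetically defined yeast (cln2 rad14) to test compounds and scored growth inhibition relative to vehicle-treated controls.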

[5] = NCI Yeast Anticancer Drug Screen. Data for the bub3 strain (AID 167); details: S. cerevisiae bub3 mutant strain, at 50.0 µM, active compounds read high
Summary of the method: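 Compounds were applied to a genetically altered yeast strain carrying a cell-cycle control defect. Growth inhibition was scored against vehicle-treated controls.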

[6] = NCI Yeast Anticancer Drug Screen. Data for the mlh1 rad18 strain (AID 175); details: S. cerevisiae mlh1 rad18 strain growth inhibition; at 50.0 µM; active compounds read high
Summary of the method: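 Compound-treated yeast growth, normalised to vehicle controls. Strain bears defined DNA repair mutations.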

Measured: growth inhibition

Cc1cc[n+](CCc2c[nH]c3ccccc23)cc1C
inactive: [1] 30.5% | [2] -0.3% | [3] 11.9% | [4] 20.4% | [5] -1.65% | [6] 10.8%

S=C(Nc1ccc2ccccc2c1)Nc1ccc2ccccc2c1
inactive: [1] 22% | [2] 10.9% | [3] 14.4% | [4] -30.6% | [5] 5.4% | [6] -2%

COC1(OC)CC(CCl)OC1(OC)OC (stereo not given)
inactive: [1] -2.45% | [2] 0.25% | [3] 12.7% | [4] 1.55% | [5] 3.15% | [6] -4.5%

O=c1ccn2cnc3c(ncn3C3OC(CO)C(O)C3O)c2n1 (stereo not given)
inactive: [1] 4.8% | [2] 9% | [3] 10.2% | [4] 7.2% | [5] -10.9% | [6] 9.85%

CC(=O)NCCO
inactive: [1] -12.7% | [2] -22.8% | [3] -12.7% | [4] -19.4% | [5] 3.9% | [6] 7.25%

CCC1(O)C(=O)Nc2ccccc2C1=O (stereo not given)
inactive: [1] -3% | [2] -22.8% | [3] -17.3% | [4] -13.6% | [5] -23.1% | [6] -5.85%

Cc1ccc2c(c1)C(c1ccccc1)(c1ccccc1)OC2=O
inactive: [1] 17.6% | [2] 11.9% | [3] 6.75% | [4] 7.95% | [5] 11.4% | [6] 20.4%

S=c1cc(S)nc[nH]1
inactive: [1] 29% | [2] 8.3% | [3] 11.9% | [4] 20.9% | [5] 23.9% | [6] 9.45%

COc1ccc(-c2nc3c(nc2-c2ccc(OC)cc2)C(N)=NS(=O)(=O)N3)cc1
inactive: [1] -18.9% | [2] -7.95% | [3] -19.9% | [4] 2.2% | [5] -17.6% | [6] -10.1%

CN(N=O)c1c([N+](=O)[O-])cc2c(c1[N+](=O)[O-])Cc1ccccc1-2
inactive: [1] 0.4% | [2] -4.3% | [3] -8.8% | [4] 17.6% | [5] 14.7% | [6] 19.4%

O=C(Nc1ccc(CCc2ccc(NC(=O)C34CC5CC(CC(C5)C3)C4)cc2)cc1)C12CC3CC(CC(C3)C1)C2
inactive: [1] -9.65% | [2] -6.55% | [3] 13.8% | [4] -0.45% | [5] -0.25% | [6] 2.55%

Nc1ncnc2c1ncn2C1OC(C(O)CO)C(O)C1N (stereo not given)
inactive: [1] -15.7% | [2] -0.3% | [3] -13.7% | [4] -14.8% | [5] 0.55% | [6] -23.6%

CCCCn1c(=S)sc2ccccc21
inactive: [1] 15.2% | [2] 4.45% | [3] 20.8% | [4] -50.5% | [5] 21.7% | [6] 22.4%

COc1ccc(C(=O)c2ccccc2C(=O)c2ccc(OC)cc2)cc1
inactive: [1] -22.1% | [2] 16.1% | [3] -1.4% | [4] -37.8% | [5] -7.7% | [6] 6.95%

COc1c(NC(=O)c2c(Br)c(Br)c(Br)c(Br)c2C(=O)O)cccc1[N+](=O)[O-]
inactive: [1] 1.5% | [2] 6.65% | [3] 7.65% | [4] -4.2% | [5] -1.2% | [6] 17.1%

Cc1cc(C)n(-c2ccc([N+](=O)[O-])cn2)n1
inactive: [1] 4.55% | [2] 12% | [3] -1.3% | [4] -8.2% | [5] 9.85% | [6] 5.25%

O=C(c1ccccc1)c1nc2ccc(Cl)cc2cc1C(Br)Br
inactive: [1] 17.9% | [2] -2.75% | [3] 25.1% | [4] 15.1% | [5] 28.8% | [6] 17.9%

CN(C)CCC(CCN(C)C)=NOC(=O)c1ccccc1
inactive: [1] -5.45% | [2] -20.2% | [3] 10.1% | [4] 8.55% | [5] 21.4% | [6] 15.6%

COc1c2c(cc3c(CCc4ccccc4)cc(=O)oc13)CCC(C)(C)O2
inactive: [1] -5.95% | [2] -22.8% | [3] -6.5% | [4] 15.4% | [5] -5.75% | [6] -27.3%

O=C(O)C(CCOc1ccccc1)(CCc1ccccc1)C(=O)O
inactive: [1] 4.1% | [2] -10.8% | [3] 5.7% | [4] -58.5% | [5] -8.1% | [6] -13.4%

O=C1NC(=O)C(c2ccc3c(c2)OCO3)N1 (stereo not given)
inactive: [1] -3.25% | [2] -10.6% | [3] -6% | [4] -30.9% | [5] -23.3% | [6] 7.05%

CCc1cccc(C(C)C)c1NC(=O)/C(=N\NC(N)=O)C(C(=O)OC)c1cnc2ccccc2n1 (stereo not given)
inactive: [1] 19.8% | [2] 29.8% | [3] 1.15% | [4] 11.1% | [5] 26.1% | [6] 21.4%

Cc1cc(=O)[nH]c(=O)n1CCCN(C)CCCn1c(C)cc(=O)[nH]c1=O
inactive: [1] 2.2% | [2] -2.35% | [3] 8.85% | [4] -0.9% | [5] -28.6% | [6] -3.95%

Cn1ncc2c(NCCc3ccccc3)nc(Cl)nc21
inactive: [1] 19.8% | [2] -18.3% | [3] 5.15% | [4] 11.2% | [5] 8.1% | [6] 30.2%

O=C(NC(=O)c1cc(-c2ccccc2)n[nH]1)c1ccccc1
inactive: [1] -71.5% | [2] -10.1% | [3] -14.4% | [4] -6.3% | [5] -20.4% | [6] -10.8%

CN(C)c1ccccc1C(=O)N/N=C/c1ccc(F)cc1
inactive: [1] -4.7% | [2] -31.3% | [3] -6.55% | [4] -13.8% | [5] -14.9% | [6] -6%

CCOP(=O)(OCC)OC1CC(n2cnc3c(N(CC)CC)ncnc32)OC1CO[Si](C)(C)C(C)(C)C (stereo not given)
inactive: [1] 19.1% | [2] 8.65% | [3] 54% | [4] 38.8% | [5] 47.9% | [6] -16.1%

c1ccc(-c2ccccc2-c2ccccc2-c2ccccc2)cc1
inactive: [1] -58.8% | [2] -5.6% | [3] -5.9% | [4] -39.5% | [5] 21.5% | [6] -12.3%

CCOC(=O)/C(C#N)=C\NC(=O)NC
inactive: [1] 3% | [2] 2.3% | [3] 2.2% | [4] -18.4% | [5] -5.25% | [6] -0.5%

CC1(c2ccc(-c3ccccc3)cc2)NC(=O)NC1=O (stereo not given)
inactive: [1] 3.55% | [2] 10.3% | [3] 14.9% | [4] -22.5% | [5] -4.85% | [6] -2.3%

O=C(OCC1CCCO1)c1ccc(Cl)cc1 (stereo not given)
inactive: [1] 13.7% | [2] -4.4% | [3] 24.9% | [4] 34.1% | [5] 8% | [6] 7.2%

Cc1nc(=S)c2cnn(-c3ccccc3)c2[nH]1
inactive: [1] -15.4% | [2] -21.2% | [3] -3.9% | [4] -57.2% | [5] -27.1% | [6] -0.6%

COc1ccc(C(=O)c2c(C(=O)O)ccc3ccccc23)cc1
inactive: [1] 9.55% | [2] 2.25% | [3] 11.3% | [4] -39.3% | [5] 6.75% | [6] -21.5%

Cc1ncc(CO)c(Nc2ccccc2)n1
inactive: [1] 1.85% | [2] 5.8% | [3] -0.25% | [4] -25.5% | [5] -4.8% | [6] 8.4%

CN1C(=O)C(=O)N2c3ccc(Cl)cc3C3(c4ccccc4)N=CC12O3 (stereo not given)
inactive: [1] 9.3% | [2] 3.05% | [3] 6% | [4] 5% | [5] -8.4% | [6] -3.1%

CCCCn1cccc1
inactive: [1] 33.2% | [2] 10.2% | [3] 9.3% | [4] 15% | [5] 26.8% | [6] 26.4%

COc1ccccc1C(=O)Nc1c(C)cccc1Cl
inactive: [1] -0.45% | [2] -25.9% | [3] -0.8% | [4] 0.4% | [5] -10% | [6] 7%

COc1ccc2c3c([nH]c2c1[N+](=O)[O-])C(C)N(C)CC3 (stereo not given)
inactive: [1] -0.1% | [2] 7.5% | [3] 21.1% | [4] 25.3% | [5] 0.8% | [6] 33.2%

Cc1ccc(NC(=O)CN2CCCCC2)cc1
inactive: [1] -16.9% | [2] -7.65% | [3] -7% | [4] 3.9% | [5] -0.9% | [6] -21.9%

O=CNC(Cc1cnc[nH]1)C(=O)O (stereo not given)
inactive: [1] -14.4% | [2] -16.9% | [3] -48.1% | [4] -68.2% | [5] -25.5% | [6] -30.2%
